This note sets out measurements from PubChem BioAssay AID777 (Sanford-Burnham Center for Chemical Genomics, 2007).

Molecules are shown by their SMILES. Hit rate of the full screen: of about 96,000 compounds, about 19,000 (20%) were called active. A selection follows. Unmarked numbers belong to inactive results.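 How the source made its calls: active means blocking of liver enzyme CYP2C9 beyond about 50% at 5 µM (limit read from the data); inactive means the rest.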

Chain of Cytochrome P450 2C9 (Homo sapiens) (P11712 whole entry, looked up): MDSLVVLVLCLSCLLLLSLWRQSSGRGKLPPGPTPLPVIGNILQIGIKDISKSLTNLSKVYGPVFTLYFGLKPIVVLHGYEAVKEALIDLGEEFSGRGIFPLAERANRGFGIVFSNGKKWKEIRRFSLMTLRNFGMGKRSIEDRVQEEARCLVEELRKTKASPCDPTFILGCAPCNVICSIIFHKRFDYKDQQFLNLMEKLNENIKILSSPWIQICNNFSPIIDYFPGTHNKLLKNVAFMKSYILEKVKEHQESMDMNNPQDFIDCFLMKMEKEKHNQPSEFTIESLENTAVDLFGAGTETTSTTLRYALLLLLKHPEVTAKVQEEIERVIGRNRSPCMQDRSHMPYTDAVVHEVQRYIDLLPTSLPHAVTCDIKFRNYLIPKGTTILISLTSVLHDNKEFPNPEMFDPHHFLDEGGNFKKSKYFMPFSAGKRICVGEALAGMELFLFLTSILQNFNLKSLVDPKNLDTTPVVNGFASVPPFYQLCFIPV

The test addresses Cytochrome P450 2C9 (Homo sapiens) (UniProt P11712). Kind of test: blockers of cytochrome P450 2C9 activity – biochemical, luminescence, ADME assay, primary screen (AID 777). The conditions noted are these: CYP2C9 Supersomes, luciferin-H conversion, at 5 µM, hits give high values.
Regarding `CCN(CC)P(=O)(Oc1cccc(C)c1)N(CC)CC`, the inhibition (usually the change of the read-out against control, counted positive when it falls) is 46.2%. The same measure for `N#Cc1ccc(Cn2cc(C(=O)c3ccco3)c3ccccc32)cc1`: 77.3% (active). In the case of `COC(=O)N(c1ccc(OC)cc1)P1(=S)OCCC(C)O1` (stereo not given), the inhibition was 12.9%.

As to `CCNc1nc2[nH]c(=O)c3c(c2s1)OC(N)=C(C#N)C3c1cccs1` (stereo not given), the inhibition was -5.9%. As for `CCOC(=O)CC1=C(C(=O)OCC)C2(C(=O)N1)C(C(=O)OC)=C(N)Oc1ccccc12` (stereo not given), the inhibition was 20.6%. With `CCc1cccc2c(C#N)cn(CC(=O)N3CCOCC3)c12`, the inhibition is 37.3%. The same measure for `COc1ccccc1N=C1SCCCN1C`: -3.6%; for `CN1CCC(N(C)Cc2cccnc2)CC1`: -6.3%; for `CCOc1ccc(CN(CCCl)CCCl)cc1C(=O)OC`: 97.3% (active).

For the molecule `CCc1nc2ccccc2c(=O)n1-c1cccc(OC)c1`, the inhibition is -4%. The same measure for `COc1cc(Cn2c(N)c(C(=O)NCc3ccco3)c3nc4ccccc4nc32)cc(OC)c1OC`: 100% (active); for `CC(=O)c1ccc(OC(NC(=O)Cc2ccccc2)C(Cl)(Cl)Cl)cc1` (stereo not given): 86.4% (active); for `CN1CCN(Cc2ccc(OC(F)(F)F)cc2)CC1`: 3.1%. With `COc1ccccc1N1CCN(C(CNC(=O)Oc2ccccc2)c2cccnc2)CC1` (stereo not given) the figure was 44.1%; with `CCN(CC)CCOC(=O)c1cc2cc(COC)ccc2o1`, -1.3%; with `CC(C)c1ccc(OCC(=O)N2CCN(C)CC2)c(Br)c1`, -1.3%. On to `Cn1c(O)c(C=Nc2ccc3c(c2)CCC3)c(=O)n(C)c1=O`, for which the inhibition was 11.5%. With `CCOP(=S)(OCC)SCOC(=O)NCC(=O)OC` the figure was 71.1% (active); with `O=C(C1CC(=O)N(C2CCCC2)C1)N1CCC2(CC1)OCCO2` (stereo not given), 9.5%. As for `COc1ccc(CCn2c(O)c(C=NC3CC3)c(=O)[nH]c2=O)cc1OC`, the inhibition is 16.5%. The same measure for `CN1CCN(C(=O)COc2ccc(C(C)(C)C)cc2Br)CC1`: -18%. For `O=c1c2ccccc2nc(-c2ccc(Cl)cc2Cl)n1-c1ccncc1`, the inhibition is 17.2%. The same measure for `CC1=C(C(=O)Nc2ccccc2)SCCO1`: -1.2%. With `CCCCCn1c(=O)c(C(=O)Nc2c(C)n(C)n(-c3ccccc3)c2=O)c(O)c2ccccc21` the figure was 25.9%; with `CC(=O)Nc1ccccc1C(=O)OCC(=O)c1cccc2ccccc12`, 80.7% (active). As to `CCOC(=O)C1SC2(C(F)(F)C(F)F)CC1(O)c1c(c(OC)c3occc3c1OC)O2` (stereo not given), the inhibition is 87% (active). `CC(C)c1ccc(O)c(CN2CCN(c3ccccc3)CC2)c1`: the inhibition is 19.1%. The same measure for `CCC/C(=N\O)c1c[nH]c2ccccc12`: 10.1%; for `Cc1cc(N2C(=O)C3CCCN3C2c2ccc(Cl)c(Cl)c2)no1` (stereo not given): 41.4%; for `CN(C)C(=O)NC(O)C(Cl)(Cl)Cl` (stereo not given): 74.8% (active).

On to `CN1CCN(Cc2ccccc2C(F)(F)F)CC1`, for which the inhibition is 0.4%. With `Cc1nc2ccccn2c1P(=S)(N1CCCCC1)N1CCCCC1`, the inhibition is 11.7%. With `COc1ccccc1CN1CCN(C(=O)Cc2ccccc2)CC1` the figure was 31.5%; with `CC(=NC1CCN(Cc2ccccc2)CC1)c1c(O)n(C)c(=O)n(C)c1=O`, 17.4%. The same measure for `COc1ccc(S(=O)(=O)NCc2ccc(C(=O)N3CCC4(CC3)OCCO4)cc2)cc1`: 4.3%; for `COc1ccc(CN2CCN(c3ccccc3F)CC2)c(OC)c1`: 60.9% (active); for `CCN(CC)C(=O)c1ccc(NC(=O)c2cc(-n3cnnc3)ccc2Cl)cc1`: 32.9%. With `Cc1ccc(C)c(NC2=NCCCS2)c1` the figure was -2.6%; with `O=C(c1cc(S(=O)(=O)N2CCOCC2)ccc1F)N1CCC2(CC1)OCCO2`, -0.4%.

With `CCOc1ccc(C2SCC(=O)Nc3c2c(C)nn3C2CCOC(C)(C)C2)cc1` (stereo not given), the inhibition was 7.4%.

For the molecule `C=CCN1C(=O)C2(C(C(=O)OCC)=C(N)Oc3c2c(=O)oc2ccccc32)c2ccccc21` (stereo not given), the inhibition was 88.5% (active). The same measure for `CCOC(=O)C1=C(C)OC(N)=C(C(=O)OC)C12C(=O)Nc1ccc(Br)cc12` (stereo not given): 22%; for `CCOC(=O)C(O)(c1ccc(NC(=O)c2ccco2)c(OC)c1)C(F)(F)F` (stereo not given): 71.4% (active); for `CCOC(=O)C1CN(C)CCC1=O` (stereo not given): 1.1%. The same measure for `O=c1c2ccccc2nc(-c2ccco2)n1-c1ccc(Br)cn1`: -4.8%; for `c1cncc(CNC2=NCCC2)c1`: -10.2%; for `COC(=O)C(O)(c1ccc(NC(=O)c2ccco2)c(OC)c1)C(F)(F)F` (stereo not given): 75.9% (active). The same measure for `Fc1cccc(F)c1CN1CCN(Cc2c(F)cccc2F)CC1`: 7.2%; for `CC(=O)c1c(O)n(C2CCCCCC2)c(=O)[nH]c1=O`: 82.9% (active).

On to `CNP1(NC)=Nc2nn(-c3ccccc3)c(N)c2C(c2ccccc2)=N1`, for which the inhibition was -4%. With `CCOC(=O)c1c(-c2ccccc2)oc2ccc(OC(=O)N(C)C)cc12` the figure was 55% (active). For the molecule `CC(=C1C(=O)c2ccccc2C1=O)N1CCN(CCN=Cc2c(O)n(C)c(=O)n(C)c2=O)CC1`, the inhibition is 43.2%. With `O=C(CCN1CCCCC1)NCC(=O)Nc1ccc(Br)cc1C(=O)c1ccccc1` the figure was -14.9%.

Turning to `CC(=O)N1CN2CN(C(C)=O)CC(C(=O)c3ccc(Br)cc3)(C2)C1`, the inhibition was -14.6%. The same measure for `CC(=NCC1CCCO1)c1c(O)n(-c2ccccc2)c(=O)[nH]c1=O` (stereo not given): 27.9%; for `Cn1c(O)c(C=NCCCC(=O)O)c(=O)n(C)c1=O`: -3.8%. Consider `Cc1ccc(P(=S)(c2ccc(C)o2)N2CCOCC2)o1`, for which the inhibition is 11%.

Regarding `CCOC(=O)c1c(N)n(CCN2CCOCC2)c2nc3ccccc3nc12`, the inhibition was 25.6%. With `Cc1cc(C)cc(NC(=S)NC2CC3CCCC(C2)N3Cc2cccs2)c1` (stereo not given) the figure was 8.1%; with `c1ccc(C2NCc3ccccc3-n3cccc32)cc1` (stereo not given), 19.1%; with `CCN1c2nc3c(C)cccn3c(=O)c2CC2(C(=O)N(C)C(=O)N(C)C2=O)C1C` (stereo not given), -8.4%.

`CCCCCCN=C(CC)c1c(O)n(CCCC)c(=O)[nH]c1=O`: the inhibition is 93.6% (active). In the case of `O=C1NC(=O)C(C/C=C/c2ccccc2)C(=O)N1`, the inhibition was -3%. With `CCCCn1c(O)c(C(CC)=NCc2ccco2)c(=O)[nH]c1=O` the figure was 56.4% (active).

With `CC1(C)C(c2ccccc2)=NC(c2cccnc2)=[N+]1[O-]`, the inhibition is 38.2%. With `CC[N+](CC)(CC)CCCCCCCCCC[N+](CC)(CC)CC` the figure was -4.4%; with `O=C1/C(=C\c2ccc3c(c2)OCO3)N2CCC1CC2`, 22.5%.

`CCOC(=O)C(O)(c1ccc(N)c(OC)c1)C(F)(F)F` (stereo not given): the inhibition was 25.7%. For the molecule `COC(=O)C(c1ccccc1)N1CCCCCC1` (stereo not given), the inhibition is 5.8%. The same measure for `CCC(=NCc1ccco1)c1c(O)n(Cc2ccccc2)c(=O)[nH]c1=O`: 35.4%; for `Fc1ccc(N2CCN(Cc3ccc4c(c3)OCO4)CC2)cc1`: 14.2%. With `Cc1cccc(N2C(=O)NC(=O)/C(=C\c3cnn(-c4ccccc4)c3)C2=O)c1` the figure was -9.5%. The same measure for `O=C(c1cc2nc(-c3ccccc3)cc(-c3ccccc3)n2n1)N1CCC2(CC1)OCCO2`: 94.6% (active). `COc1ccccc1-n1c(O)c(C=NC2CC2)c(=O)[nH]c1=O`: the inhibition is -3.5%. With `C=Cn1ccnc1P(=S)(c1cc(N(CC)CC)ns1)c1nccn1C=C` the figure was 12.6%; with `Cc1ccc2c(c1)C1CN(C)CCC1N2C(=O)Cn1nnc(-c2ccccc2F)n1` (stereo not given), 4.5%; with `CC(C)(C)c1ccc(CN2C(=O)CN=C(c3ccccc3)c3ccccc32)cc1`, 18.9%. With `O=C(COc1ccc2ccccc2c1)N1CCN(Cc2ccncc2)CC1` the figure was 90.5% (active); with `O=C(CN1CCCCC1)Nc1ccc(Br)cc1C(=O)c1ccccc1Cl`, 8.7%. The same measure for `NC(=O)Nc1cccc(C(F)(F)F)c1`: -12.3%; for `Cc1ccc(N(C)C(=O)Oc2cccc3ccc(C)nc23)cc1`: 36.4%; for `COc1ccc(CCn2c(O)c(C=NCCCn3ccnc3)c(=O)[nH]c2=O)cc1OC`: 61.3% (active). Regarding `CCCCCn1c(=O)c(C(=O)NCc2ccccn2)c(O)c2ccccc21`, the inhibition was 78.1% (active).

As for `CCC(=O)CC(c1ccc([N+](=O)[O-])cc1)c1c(O)c2ccccc2oc1=O` (stereo not given), the inhibition was 75.8% (active). The same measure for `CCC(=NCCc1ccccc1)c1c(O)n(C2CCCCC2)c(=O)[nH]c1=O`: 68.4% (active); for `CCN1CCN(C(=O)Cc2coc3cc(C)cc(C)c23)CC1`: -3.2%. The same measure for `O=C(O)C1CSC(c2cccnc2)N1` (stereo not given): -16.9%; for `Cc1nc2nc(C)c(CCC(=O)N3CCC4(CC3)OCCO4)c(C)n2n1`: 3.8%. With `c1ccc2sc(C3CCCNC3)nc2c1` (stereo not given) the figure was -23%. As to `CC12CN3CC(C)(CN(C1)C3c1cccs1)C2` (stereo not given), the inhibition was -10.5%.

On to `Cc1cc(OCc2cc(C(=O)O)oc2C)c2c3c(c(=O)oc2c1)CCCC3`, for which the inhibition is 22.2%. The same measure for `CC(=NCc1ccc2c(c1)OCO2)c1c(O)[nH]c(=O)[nH]c1=O`: -11.9%. The same measure for `N[C@@H](Cc1c[nH]c2ccccc12)c1nnc(SCc2c(F)cccc2Cl)o1`: 70.3% (active); for `CC(=O)N(C1=NCCCS1)c1ccccc1F`: 18.1%.

In the case of `CC(=O)NC(=O)NC(C)Cc1ccccc1` (stereo not given), the inhibition is -12.4%. With `CSC1=NP(=S)(SC)N(C)c2nc3n(c21)CCC3` (stereo not given) the figure was 9.2%. The same measure for `OC(CNC1CCCCC1)c1ccccc1` (stereo not given): 28.7%; for `Cn1c(C(=O)N2CCC(C(=O)N3CCC4(CC3)OCCO4)CC2)cc2sccc21`: -32.3%; for `C[N+]12CN3CN(CN(C3)C1)C2`: 0.8%.

As to `COC(=O)CN1C(=O)C2(C(C(=O)OC)=C(N)Oc3ccccc32)C2=C1CC(C)(C)CC2=O` (stereo not given), the inhibition is 38.6%. Turning to `COc1ccc(C2NCc3ccc4c(c3-n3cccc32)OCO4)cc1OC` (stereo not given), the inhibition is 10.3%. The same measure for `C/C(CCc1c[nH]c2ccccc12)=N\O`: -21.6%; for `Nc1ccc(C(=O)N/N=C2/CN3CCC2CC3)cc1`: 8%. The same measure for `Cc1ccc(Cn2nnnc2CN2CCC(n3nnc4ccccc43)CC2)cc1`: 93.4% (active); for `CNC(=O)N(C)c1nnc(C(C)(C)C)s1`: -22.2%; for `Cc1cccc(-n2c(C)nc3cc(C(=O)N4CCC5(CC4)OCCO5)ccc32)c1`: 13.7%. The same measure for `CCCC(C)n1[nH]c(=O)c2c1NC(=O)CSC2c1ccc(OC)c(OC)c1` (stereo not given): 1.7%; for `O=C(CSC1c2ccccc2-c2ccccc21)N/N=C/c1ccccc1`: 21.3%; for `COc1ccc(-c2nc(CS(=O)CC(=O)N3CCC4(CC3)OCCO4)c(C)o2)cc1` (stereo not given): 14.5%. `COc1ccc(C(=O)C2CN(C)CC2C(=O)c2ccc(OC)cc2)cc1` (stereo not given): the inhibition is 12.4%. With `CCOC(=O)c1c(N)n(Cc2ccccc2)c2nc3ccccc3nc12` the figure was 12%. Take `CN1C2C=C(N(C(=O)c3ccc(Cl)cc3)c3ccccc3)CC1CC2` (stereo not given): the inhibition was 6.8%.

As to `CCC(=NCCCO)c1c(O)n(-c2ccc(OC)cc2)c(=O)[nH]c1=O`, the inhibition was -2.8%.

As for `CCOC(=O)c1c(C)c(C(=O)N2CCC3(CC2)OCCO3)c(C)n1CC`, the inhibition was 31.2%.

In the case of `O=C(c1cc(-c2ccncc2)nc2ccccc12)N1CCC2(CC1)OCCO2`, the inhibition was 41.9%.
